Bioassay records: PubChem, National Center for Advancing Translational Sciences (NCATS)
Tau FP inhib: inhibitors of human tau fibril formation; P10636; K18 P301L tau heparin fibrillization, Alexa594 FP, 6 h; Potency, µM (top dose mostly 57.7 µM), inactives show top-dose activity, negative = inhibition, hits mostly inhibitors; hit rate 0.39% among 280,000; AID 1468; also: potency is read from the fitted curve at half-maximal effect; nearly all actives have a fitted effect of over 55% in size
Target sequence (P10636 561-689 P618L limits assumed): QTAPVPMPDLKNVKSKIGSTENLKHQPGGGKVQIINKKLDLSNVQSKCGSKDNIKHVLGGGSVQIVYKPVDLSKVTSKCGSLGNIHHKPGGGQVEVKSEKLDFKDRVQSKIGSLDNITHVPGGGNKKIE
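Steps: dispense K18 P301L tau (15 uM plus 0.24 uM Alexa 594 tracer, final) in pH 7 sodium acetate; add compound; add heparin (20 uM final); incubate 6 hr, 37 C; add ThT (30 uM final); after 1 hr ambient, read FP.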
Coupling enz: coupling enzyme interference in Giardia aldolase counter-screen; coupling enzyme system counterscreen, AmpLite Red fluorescence; activity change, negative = inhibition, % at 58.2 µM, hits read low; hit rate 0.67% among 290,000; in the data active = activity change below about -30%
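Compounds tested against the coupling enzymes alone at 57.5 uM final; readout was AmpLite Red fluorescence (525/598 nm) after 20 min at RT.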
Sfp inh: inhibitors of Bacillus subtilis Sfp phosphopantetheinyl transferase; Q9F4F7; Biochemical Sfp PPTase activity, qHTS; Potency, µM, without a hit: largest response in the series, negative = inhibition, actives largely listed as inhibitors; hit rate 3.5% among 310,000;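 also: the enzyme is Sfp with the accession as filed and its product quenches rhodamine fluorescence; potency is read from the fitted curve at half-maximal effect; 0% = enzyme reaction without inhibitor and -100% = no enzyme wells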
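Reaction rates are the 30-min fluorescence difference (ex 525, em 598 nm) in wells containing 15 nM Sfp, 5 uM rhodamine-CoA and 12.5 uM BHQ-2-YbbR at pH 7.6 with 10 mM MgCl2.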
Tau ThT inhib: tau fibrillization inhibition (ThT binding); recombinant tau K18 P301L, heparin-induced fibrillization, ThT fluorescence; Potency, µM (top dose mostly 57.4 µM), for inactives: at the top dose activity, negative = inhibition, usual class: inhibitors; hit rate 2.1% among 270,000; AID 1460; also: potency is read from the fitted curve at half-maximal effect; nearly all actives have a fitted effect of over 55% in size
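Tau K18 P301L fragment (15 uM unlabeled plus 0.24 uM Alexa 594-labeled) in 100 mM sodium acetate pH 7 with compound, fibrillization induced by 20 uM heparin for 6 hr at 37 C. Thioflavin T (30 uM) added, fluorescence read after 1 hr (ex 450, em 510 nm).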
Tau fluor cs: counter-screen for tau fibril formation inhibitors; AID 1463; Potency, µM (titrated, usually from 57.7 µM), inactives show at the highest dose activity change, negative = decrease; tau K18 P301L (four-repeat tau fragment) Alexa594 fluorescence, heparin fibrillization; hit rate 0.93% among 280,000; also: potency is read from the fitted curve at half-maximal effect; nearly all actives have a fitted effect of over 55% in size
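Human K18 P301L tau (15 uM unlabeled plus 0.24 uM Alexa 594-labeled, final) in 100 mM sodium acetate pH 7 was mixed with compound and 20 uM heparin and incubated 6 hr at 37 C.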
Starred values were filed as active, the others as inactive; [ ] = dose if it differs, or a comment. The list is not random: actives were taken first. Their share in the collection is about 5.2%. Unless noted, calls follow the shape of the dose curve; as a rule, active = well fitted curve in the direction sought with a large enough effect; inconclusive = small, poorly fitted or top-dose-only effect, or another doubt; inactive = no such curve, though single readings can be large; an effect the other way counts as inactive or inconclusive. Unless noted, % is scaled to controls: 0 for no effect and ±100 for the full control effect.

COc1ccc(Nc2ncc(C(=O)O)c3ccccc23)cc1 was read as Tau FP inhib 3%, Coupling enz -7, Sfp inh 12%, Tau ThT inhib -17% and Tau fluor cs -14%.
Screening CCOc1ccc(C(=O)Nc2ccc3nc(N4CCN(CC)CC4)cc(C)c3c2)cc1 returned Coupling enz 1 and Sfp inh 6%.
Cc1ccc(OCC(=O)Nc2ccc(N3CCCC3)cc2)cc1C was read as Tau FP inhib 9%, Coupling enz -1, Sfp inh 32µM*, Tau ThT inhib inconclusive and Tau fluor cs -26%.
`COc1cccc(-c2nn[nH]n2)c1O` gave Tau FP inhib 1%, Coupling enz 6, Sfp inh 50µM*, Tau ThT inhib 3% and Tau fluor cs 11%.
`CS(=O)(=O)N1CCN(Cc2ccc(C(F)(F)F)cc2)CC1` gave Tau FP inhib 4%, Coupling enz -3, Sfp inh 56µM*, Tau ThT inhib -3% and Tau fluor cs -10%.
`COc1ccc(C(=O)Nc2ccc(OCc3cc(=O)n4ccccc4n3)cc2)cc1` gave Tau FP inhib inconclusive, Tau ThT inhib inconclusive and Tau fluor cs -11%.
For COc1ccc(CCCC(=O)Nc2cc(C)ccc2OC)cc1 the results were Coupling enz -2 and Sfp inh -6%.
`CCCCN(C)CC(O)Cn1cc(/C=C/C(=O)c2ccc(OC)c(OC)c2)c2ccccc21` (stereo unspecified) gave Tau FP inhib 2%, Tau ThT inhib inconclusive and Tau fluor cs inconclusive.
Screening CCOC(=O)c1nc(Nc2ccc(C(=O)O)cc2)c2ccccc2n1 returned Tau FP inhib -6%, Coupling enz 0, Sfp inh 8%, Tau ThT inhib -10% and Tau fluor cs -8%.
N#Cc1ccc2ccn(CC(=O)N3CCCc4ccccc43)c2c1 was read as Tau FP inhib 7%, Coupling enz -39*, Sfp inh 13%, Tau ThT inhib -2% and Tau fluor cs -15%.
`O=c1c2ccccc2nc(/C=C/c2ccccc2)n1CCCO` gave Coupling enz 6 and Sfp inh 8%.
Screening CC(=O)c1cccc(NC(=O)Nc2cnn(Cc3ccc(Cl)cc3Cl)c2)c1 returned Tau FP inhib inconclusive, Coupling enz -1, Sfp inh -21%, Tau ThT inhib -10% and Tau fluor cs 8.9µM*[quencher].
O=C(O)c1ccccc1N/N=C\c1ccnc2ccccc12 was read as Tau FP inhib 11%, Coupling enz 2, Sfp inh 12%, Tau ThT inhib 5µM* and Tau fluor cs -24%.
`O=C(O)CCCC/C=C(\c1ccccc1)c1cccnc1` gave Sfp inh -9%.
For COc1cc(NC(=O)CCCOc2cc(=O)n(C)c3ccccc23)cc(OC)c1OC the results were Tau FP inhib -5%, Tau ThT inhib -10% and Tau fluor cs -11%.
For Cc1ccc(OCC(=O)N/N=C/C=C/c2ccco2)cc1 the results were Tau FP inhib -7%, Coupling enz -2, Sfp inh 35µM*, Tau ThT inhib inconclusive and Tau fluor cs -14%.
Screening C/C(=N\Nc1nnc(-c2ccccc2)c(-c2ccccc2)n1)c1cccc([N+](=O)[O-])c1 returned Tau FP inhib -16%, Coupling enz 2, Sfp inh 50µM*, Tau ThT inhib inconclusive and Tau fluor cs -29%.
S=c1[nH]c(-c2ccc(Cl)cc2)cs1 was read as Tau FP inhib -7%, Coupling enz 2, Sfp inh 11µM*, Tau ThT inhib inconclusive and Tau fluor cs -21%.
`Cc1cccc(N=Nc2cnc(N)s2)c1` gave Tau FP inhib 5%, Coupling enz -3, Sfp inh 2%, Tau ThT inhib 5µM* and Tau fluor cs inconclusive.
For CCOc1ccc(OCC)c(NC(=O)C(NS(=O)(=O)c2ccc(Br)s2)c2ccccc2)c1 (stereo unspecified) the results were Tau FP inhib -2%, Tau ThT inhib 5% and Tau fluor cs -10%.
CCNC(=S)N(CCc1c(C)[nH]c2ccc(C)cc12)Cc1cccs1 was read as Tau FP inhib inconclusive, Coupling enz -2, Sfp inh 27%, Tau ThT inhib inconclusive and Tau fluor cs 14µM*[quencher].
Screening COC(=O)c1sc2nc3c(c(-c4cccs4)c2c1N)CCCC3 returned Tau FP inhib 11%, Coupling enz 3, Sfp inh 79µM*, Tau ThT inhib -13% and Tau fluor cs -2%.
`Fc1ccc(Br)cc1SCCc1ccncc1` gave Coupling enz 2 and Sfp inh -27%.
Screening Oc1ccc(N2CCN(c3nc(-c4cccs4)nc4ccccc34)CC2)cc1 returned Tau FP inhib 5%, Coupling enz 4, Sfp inh inconclusive and Tau fluor cs 14µM*[quencher].
Screening Cc1c(-c2nc(-c3ccc4c(c3)[nH]c(=O)n4C)no2)cccc1[N+](=O)[O-] returned Tau FP inhib 6%, Tau ThT inhib -11% and Tau fluor cs -1%.
O=C(NCc1ccco1)c1cc(=O)c2ccccc2o1 was read as Tau FP inhib -4%, Coupling enz 1, Sfp inh 5%, Tau ThT inhib -4% and Tau fluor cs -6%.
COc1c(O)cc2c(c1O)C1OC(CO)C(O)[C@H](O)[C@H]1OC2=O (stereo partly specified) was read as Tau FP inhib -10%, Coupling enz 4, Sfp inh 12%, Tau ThT inhib 3% and Tau fluor cs -2%.
